Spn PMK inh: S. pneumoniae PMK inhibition; purified PMK, PK/LDH-coupled NADH absorbance 340 nm; inhibition, % at 10 µM; 65,000 tested, 0.49% active;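 active = top-ranked compounds by inhibition in the single 10 µM screen, taking a fixed number of the strongest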;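 also: 0% = full reaction with DMSO carrier and 100% = background rate without enzyme reaction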
Spn MK inh: inhibitors of Streptococcus pneumoniae mevalonate kinase; purified MK, PK/LDH-coupled NADH absorbance 340 nm; AID 555; inhibition, % at 10 µM; 65,000 tested, 0.48% active;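 active = ranked among the strongest by inhibition in the single 10 µM screen, a fixed top-ranked set picked for dose follow-up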
Autofluor 339: intrinsic fluorescence of library compounds, ex339/em460 – biochemical, MLSMR library, data from DPM-DC assay, artefact control, profiling panel; compound autofluorescence, ex339/em460 nm, NADH buffer; stronger effect = higher value; 1 = no-compound wells, NADH background; fluorescence fold increase at 10 µM; 65,000 tested, 5.5% active;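 active = at 10 µM, mean starting fluorescence two-fold or more over control wells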;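 also: signal is the first read of a kinetic run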
DPM-DC inhibit: inhibitors of Streptococcus pneumoniae diphosphomevalonate decarboxylase. purified DPM-DC, PK/LDH coupled NADH fluorescence. calls only at 10 µM. 65,000 tested, 0.49% active;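 active = the 320 compounds with the highest percent inhibition in the single-dose primary screen, excluding strongly autofluorescent ones, cut at about 32% in these data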;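 also: kinetic rate of NADH fluorescence loss reporting ADP formed by the decarboxylase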
NADH coupling: inhibitors of enzymes used to reach an NAD/NADH endpoint; coupled PK/LDH NADH assays, four targets; IC50, µM (highest dose often 10 µM), inactives show at the top dose inhibition; 65,000 tested, 0.02% active; AID 774;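 active = single-dose screening hits from any of four coupled enzyme assays that gave an IC50 when retested across doses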;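 also: the DPM-DC format reads NADH fluorescence rather than 340 nm absorbance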
Starred values were filed as active, the others as inactive; i = inactive; . = no result given; + = active, no number. Only some compounds are listed: those with a hit (about 6.6% of all), similar ones and a draw of the others.

SMILES	Spn PMK inh	Spn MK inh	Autofluor 339	DPM-DC inhibit	NADH coupling
COc1nc(-c2ccccc2)ccc1-c1noc(-c2ccccc2F)n1	8.0	4.0	3.9*	.	6.0%
COc1ccc(S(=O)(=O)N2CCN(S(=O)(=O)c3ccc4c(c3)OCCO4)CC2)cc1C	16.0	9.0	1.03	i	3.0%
COc1ccc2c(c1)cc1n2CCN=C1N	4.0	10.0	2.82*	i	10.0%
c1cc(-c2nc3cc(Oc4ccc5oc(-c6ccncc6)nc5c4)ccc3o2)ccn1	4.0	7.0	2.58*	i	4.0%
Brc1ccc(-c2nc3ccccc3s2)s1	8.0	0.0	2.23*	i	3.0%
CCOC(=O)c1ccc(NC(=O)c2c(O)c3ccccc3n(C)c2=O)cc1	0.0	7.0	1.1	i	2.0%
COc1ccc(C2CC(C(F)(F)F)n3ncc(C(=O)Nc4cccc(O)c4)c3N2)cc1OC (stereo unspecified)	1.0	7.0	1.06	i	4.0%
COc1cc(CC(=O)Nc2ccc(S(=O)(=O)N(C)C)cc2)cc(OC)c1OC	19.0	0.0	1.06	i	6.0%
CC(=O)Nc1ccc2oc(-c3ccccc3Br)nc2c1	5.0	7.0	2.16*	i	11.0%
CN1CCN(C(=O)c2cc3c(ccc4ccccc43)oc2=O)CC1	3.0	15.0	3.92*	.	9.0%
CC(NC(=O)Cc1cccs1)C(c1cccs1)N1CCOCC1 (stereo unspecified)	8.0	0.0	1.12	i	3.0%
CCN(Cc1ccncc1)S(=O)(=O)c1ccc(C(C)=O)cc1	14.0	9.0	1.06	i	8.0%
Clc1ccc2oc(-c3ccccc3)nc2c1	0.0	5.0	1.06	i	2.0%
CCOc1ccc2[nH]c(=O)c(C(c3nnnn3CC3CCCO3)N3CCc4ccccc4C3)cc2c1 (stereo unspecified)	28.0*	6.0	1.88	i	8.0%
Nc1nnc(SCC(=O)NCc2ccc3c(c2)OCO3)s1	7.0	7.0	1.05	i	5.0%
Cc1cc(=O)oc2cc(OCc3ccc(S(=O)(=O)N4CCOCC4)cc3)ccc12	0.0	2.0	2.11*	.	1.0%
COc1ccc(CC(=O)Nc2ccc(N3CCN(c4ccc(OC)cc4)CC3)c(C#N)c2)cc1	12.0	6.0	2.16*	i	12.0%
CCOC(=O)N1CCC(NC(=O)c2ccc3c(c2)sc2nc(-c4cccc(OC)c4)cn23)CC1	13.0	10.0	1.84	i	6.0%
Cc1ccc2cc(C#N)c(N3CCCN(C(=O)C4CCCO4)CC3)nc2c1 (stereo unspecified)	15.0	0.0	2.31*	i	9.0%
CS(=O)(=O)N1Cc2ccccc2CC1C(=O)Nc1ccccc1C(N)=O (stereo unspecified)	0.0	10.0	1.16	i	3.0%
CCN(CC)c1ccc(-c2nc3cnccc3n2C)cc1	17.0	7.0	2.51*	i	18.0%
Cc1ccc(NCc2nnc3n2CCCCC3)cc1	19.0	4.0	1.03	i	8.0%
CCOC(=O)c1ccccc1NC(=O)C1COc2ccccc2O1 (stereo unspecified)	10.0	7.0	1.09	i	6.0%
CCOc1ccc2[nH]c(=O)c(CN(CCO)C(=O)c3ccccc3F)cc2c1	1.0	0.0	3.04*	i	6.0%
CCCCNC(=O)c1ccc(NC(=O)C2CCCO2)cc1 (stereo unspecified)	0.0	12.0	1.08	i	4.0%
SMILES	Spn PMK inh	Spn MK inh	Autofluor 339	DPM-DC inhibit	NADH coupling
COc1ccc2c(c1)c(=O)cc(C)n2CC(=O)NCc1ccco1	5.0	10.0	1.17	i	5.0%
Cc1nc2c(C(=O)N3CCCC3)c[nH]n2c(=O)c1Cc1ccc(F)cc1Cl	6.0	0.0	1.19	i	2.0%
Cc1cc(NCCN2CCOCC2)n2nc(C)c(-c3ccccc3)c2n1	10.0	7.0	1.14	i	3.0%
COc1ccc(-c2cn3cc(Cl)ccc3n2)cc1OC	5.0	0.0	4.8*	.	3.0%
Cc1cc(NCCN2CCOCC2)n2nc(C)c(-c3ccc(Cl)cc3)c2n1	14.0	0.0	2.36*	i	8.0%
Cc1cccc(N(C)S(=O)(=O)c2ccc3[nH]cc(C(=O)N4CCOCC4)c(=O)c3c2)c1	0.0	5.0	2.04*	i	6.0%
COc1ccc(Cl)cc1-n1c(=S)sc2c(=O)[nH]c(SCC(=O)NCC3CCCO3)nc21 (stereo unspecified)	14.0	8.0	1.05	i	7.0%
COc1ccccc1OCc1ccc(C(=O)Nc2ccncc2)o1	2.0	7.0	0.98	i	4.0%
COC(=O)C1=C(NC(=O)c2cccc(C)c2)CCS1	15.0	0.0	1.7	i	5.0%
CCOC(=O)N1CCN(C(=O)CSc2ccccc2)CC1	14.0	4.0	1.1	i	6.0%

High-throughput results deposited in PubChem BioAssay by SRMLSC.
